Out of some 96,000 compounds screened, about 20,000 (21%) were called active.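 How the source made its calls: active means CYP2C19 inhibition above a set limit at 5 µM in the primary screen (cut at about 50% in these data); inactive means the rest.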 These entries were drawn from the full list.
These molecules were tested against Cytochrome P450 2C19 (Homo sapiens) (UniProt P33261) (assay: blockers of cytochrome P450 2C19 activity – biochemical, luminescence, ADME assay, primary screen (AID 778;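 further: plate controls were negative control wells for no effect and 2.5 mM tranylcypromine positive control for full effect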)). Conditions: CYP2C19 Supersomes, luciferin-H EGE luminescence, 30 min; at 5 µM; stronger effect = higher value.
Chain of Cytochrome P450 2C19 (Homo sapiens) (P33261 whole entry, looked up): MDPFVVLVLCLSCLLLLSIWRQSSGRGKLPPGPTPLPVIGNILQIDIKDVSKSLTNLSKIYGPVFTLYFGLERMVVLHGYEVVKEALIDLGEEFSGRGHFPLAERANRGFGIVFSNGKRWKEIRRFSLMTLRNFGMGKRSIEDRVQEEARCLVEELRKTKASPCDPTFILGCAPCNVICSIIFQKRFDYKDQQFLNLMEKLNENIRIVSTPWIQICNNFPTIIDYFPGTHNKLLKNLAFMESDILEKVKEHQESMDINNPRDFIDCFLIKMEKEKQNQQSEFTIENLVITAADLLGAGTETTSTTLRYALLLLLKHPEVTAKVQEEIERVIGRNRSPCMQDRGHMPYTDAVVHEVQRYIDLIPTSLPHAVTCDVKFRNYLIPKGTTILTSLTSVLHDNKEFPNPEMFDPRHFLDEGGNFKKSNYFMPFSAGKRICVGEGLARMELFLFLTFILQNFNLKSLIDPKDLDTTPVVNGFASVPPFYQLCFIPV
With `COc1cccc(C(=O)NNC(=O)c2ccccc2Br)c1` the inhibition was 8.8% (inactive). In the case of `COc1cccc(N2CCN(C(=O)C3CCCN(S(=O)(=O)c4cnc[nH]4)C3)CC2)c1` (centres undefined), the inhibition is reported as 25.3% (inactive). `CCOC(=O)c1cc2ccccc2nc1C` was tested, and the inhibition was 12.8% (inactive). For `Cc1ccc(-c2nn(-c3ccccc3)cc2/C=N/NC(=O)c2ccc3c(c2)OCO3)cc1`, the inhibition was 49.9% (inactive). For `CN(C)C(CNC(=O)CCCOc1ccccc1)c1ccco1` (centres undefined), the inhibition was 84.2% (active). For `C=CCn1c(SCc2cc(C(=O)OC)c(C)o2)nnc1-c1ccncc1`, the inhibition was 92.1% (active). `COc1cc(OC)c(C(=O)NC2CCCCCC2)cc1OC` was tested, and the inhibition was 43.7% (inactive). In the case of `CCOC(=O)N1CCN(C(c2cccnc2)c2ccc3cccnc3c2O)CC1` (centres undefined), the inhibition is reported as 48% (inactive). With `COc1ccc(C(CNC(=O)c2cccnc2SC)N2CCOCC2)cc1` (centres undefined) the inhibition was 11.3% (inactive). For `CCOC(=O)c1ccc(COC(=O)CCc2nc(-c3ccccc3)c(-c3ccccc3)o2)cc1`, the inhibition was 34.1% (inactive). In the case of `CCOC(=O)N1CCN(C(=O)COc2ccc(Cl)cc2C)CC1`, the inhibition is reported as 14.4% (inactive). For `O=C1CC(N2CCN(C(c3ccccc3)c3ccccc3)CC2)C(=O)N1` (centres undefined), the inhibition was 8.8% (inactive). For `O=C(CN(Cc1ccccc1)C(=O)c1ccc2c(c1)OCCO2)NCc1ccc2c(c1)OCO2`, the inhibition was 29.2% (inactive). For `CC(=O)Nc1ccc(S(=O)(=O)Nc2ccc(N3CCOCC3)c(F)c2)cc1`, the inhibition was 93.5% (active). In the case of `O=S(=O)(O)CCN1CCOCC1`, the inhibition is reported as 2.1% (inactive). `CCCn1nnnc1NC(=O)COc1ccc(Cl)cc1C` was tested, and the inhibition was 70.2% (active). `O=c1c2c(nc3nc[nH]n13)CCC2` was tested, and the inhibition was -17.9% (inactive). In the case of `COCCCn1c(SCc2cccc(OC)c2)nc2cc(OC)c(OC)cc2c1=N`, the inhibition is reported as 53.4% (active). With `CCOc1cccc(NC(=O)CC#N)c1` the inhibition was -5.8% (inactive). For `CCN(CC)S(=O)(=O)c1ccc2nc(CSc3nnnn3-c3ccc(O)cc3)[nH]c2c1`, the inhibition was 66.1% (active). `CCN(CC(=O)NC(C)C)C(=O)CCNC(=O)c1ccc(Cl)cc1` was tested, and the inhibition was 10.5% (inactive). In the case of `O=S(=O)(Nc1ccccn1)c1ccc(Oc2ccccc2)cc1`, the inhibition is reported as 90.2% (active). With `O=c1oc2c(Cl)cc(Cl)cc2cc1-c1nnc(Nc2ccccc2F)s1` the inhibition was -3.7% (inactive). For `CC(=O)c1sc2nc(SCC(=O)N3CCCCC3)[nH]c(=O)c2c1C`, the inhibition was 15.5% (inactive). For `CCC(=O)NC(Nc1nc2ccc(C)cc2s1)(C(=O)OC)C(F)(F)F` (centres undefined), the inhibition was 85.5% (active). In the case of `CCCCN(C)C(=O)c1ccc2c(c1)N(CC)C(=O)c1ccccc1S2(=O)=O`, the inhibition is reported as 22.5% (inactive). For `O=C(Nc1ccc(NC(=O)c2cccs2)cn1)c1ccco1`, the inhibition was 17.3% (inactive). In the case of `Cc1c(-c2ccccc2)cn2c1-c1ccc(C)n1CC2`, the inhibition is reported as 1.7% (inactive). In the case of `Cc1ccn2cc(C(=O)NC3CCN(Cc4ccccc4)CC3)nc2c1`, the inhibition is reported as 11.4% (inactive). `Cc1ccc(-n2ncc3c(Nc4cccc(C(=O)O)c4)ncnc32)cc1` was tested, and the inhibition was -20% (inactive). `COc1cccc(-n2c(Cc3cc(=O)[nH]c(=O)[nH]3)nnc2SCC(=O)Nc2ccccc2)c1` was tested, and the inhibition was -8.7% (inactive). For `O=C(CNS(=O)(=O)c1cccc(C(F)(F)F)c1)Nc1ccccc1F`, the inhibition was 74.7% (active). In the case of `Cc1cc(=O)oc(C)c1C(=O)NCc1ccc(F)cc1`, the inhibition is reported as 33.5% (inactive). `CCCS(=O)(=O)C(=C1Nc2ccccc2N1)S(=O)(=O)CCC` was tested, and the inhibition was 8.6% (inactive). In the case of `CCC(=O)Nc1ccccc1N1CCN(S(C)(=O)=O)CC1`, the inhibition is reported as 10.6% (inactive). With `COc1ccc(N2C(=O)CCC(C(=O)N(C)C3CCCCC3)C2c2ccc(OC)c(OC)c2)cc1` (centres undefined) the inhibition was 20.3% (inactive). `Oc1ccccc1/C=N/n1c(-c2cccs2)n[nH]c1=S` was tested, and the inhibition was -14.5% (inactive). For `Cc1nn(-c2ncc(C(F)(F)F)cc2Cl)c(=O)n1-c1ccccc1`, the inhibition was 23.9% (inactive). `COc1ccccc1CNCc1cccs1` was tested, and the inhibition was 31.8% (inactive). `N#Cc1nc(Cc2ccccc2)oc1NCCc1ccccc1` was tested, and the inhibition was 64.7% (active). In the case of `C=CCn1c(C)cc(C(=O)CN2C(=O)c3ccccc3C2=O)c1C`, the inhibition is reported as 2.9% (inactive). For `CCN(CC)c1ccc(NC(=O)c2ccc(Cl)nc2)cc1`, the inhibition was 7.7% (inactive). In the case of `CCOC(=O)c1c(NC(=O)CCC(=O)NCc2ccco2)sc2c1CCCC2`, the inhibition is reported as 10.1% (inactive). In the case of `COc1ccc(OC)c(CNC(=O)C2CCCN(c3nc4ccccc4o3)C2)c1` (centres undefined), the inhibition is reported as 17.2% (inactive). In the case of `O=C(Nc1ccc2c(c1)OCCO2)C(c1ccc(F)cc1)N1CCCCC1` (centres undefined), the inhibition is reported as 56.5% (active). In the case of `O=C(CN1CCN(CC(=O)Nc2ccc3c(c2)OCO3)CC1)Nc1ccc(F)cc1`, the inhibition is reported as 16.8% (inactive). `O=c1c(-c2ccc3c(c2)OCCO3)c(C(F)(F)F)oc2cc(O)cc(O)c12` was tested, and the inhibition was 25% (inactive). With `COC(=O)CNC(c1ccccc1Cl)c1cc(Br)ccc1NC(=O)CCN1CCOCC1` (centres undefined) the inhibition was -3.3% (inactive). `Cc1ccc(SCCC(=O)OCC(=O)Nc2ncc(Cl)cc2Cl)cc1` was tested, and the inhibition was 24% (inactive). `O=C(Nc1nnc(C2CC2)s1)c1ccccn1` was tested, and the inhibition was 20.4% (inactive). `CCC(=O)c1ccc(OCC(O)CN2CC(C)OC(C)C2)cc1` (centres undefined) was tested, and the inhibition was 39.4% (inactive). With `CN(C)c1nc(N)nc(CSc2nnnn2-c2cccc3ccccc23)n1` the inhibition was 24.3% (inactive). `C(=N/N1CCN(c2ccccc2)CC1)/c1cccs1` was tested, and the inhibition was 48.2% (inactive). `O=C(NC(Nc1nc2ccc([N+](=O)[O-])cc2s1)(C(F)(F)F)C(F)(F)F)c1ccccc1` was tested, and the inhibition was 35.6% (inactive). With `Cc1ccc(F)cc1NC(=O)Cc1nn(C)c(=O)c2ccccc12` the inhibition was 49.1% (inactive). For `O=c1c2ccccc2c(-c2ccc(F)cc2)nn1-c1ccc(C(F)(F)F)cc1`, the inhibition was 31.4% (inactive). `Cc1c(-c2nn(C)c(=O)c3ccccc23)oc2ccc(F)cc2c1=O` was tested, and the inhibition was 99.4% (active). For `Clc1ccc(C=NC23CN4CN(CN(C4)C2)C3)cc1`, the inhibition was -2.3% (inactive). For `O=C(NC1CCCCC1)C1CCCN(S(=O)(=O)c2cccs2)C1` (centres undefined), the inhibition was 38.5% (inactive). With `O=C(Cc1ccc(S(=O)(=O)N2CCCC2)s1)NC1CCCCCC1` the inhibition was 20.7% (inactive). With `O=C(NCc1ccc2c(c1)OCO2)C1CCCN(S(=O)(=O)c2cccs2)C1` (centres undefined) the inhibition was 33.8% (inactive). `O=C(NCc1ccccc1)C1CCCN(S(=O)(=O)c2cccs2)C1` (centres undefined) was tested, and the inhibition was 65.4% (active). With `CCS(=O)(=O)N1CCCC(C(=O)NCc2ccc(C)cc2)C1` (centres undefined) the inhibition was 23.9% (inactive). In the case of `O=C(C1CCN(S(=O)(=O)c2cccs2)CC1)N1CCCCCC1`, the inhibition is reported as 90.3% (active).
